According to PubChem BioAssay (Tox21):
Values without a mark were called inactive. Results filed as inconclusive are left out. Where a call stands in place of a potency, no number is given. Calls of active or inactive are those of the source. Unless noted, the call rests on the fitted dose curve; in most records, active means well fitted curve in the direction sought with a large enough effect in the repeat runs; inconclusive means weak or mixed curves; inactive means no such curve, though single readings can be large; an effect the other way counts as inactive or inconclusive.

How the values were obtained:
[1] = qHTS assay to identify small molecule antagonists of the estrogen related receptor (ERR) signaling pathway from Tox21 library - cell viability counter screen (AID 1224834); further: nearly all actives have a fitted effect of over 30% in size; further: potency means the concentration at half of the fitted maximal effect
In short: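 ERR reporter cells, 2,000 per well, rested 6 h, then exposed to compound in DMSO for 17.5 hours at 37 C. Viability read as fluorescence after 30 min with CellTiter-Fluor.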

[2] = molecular target: Luciferin 4-monooxygenase (Photinus pyralis) (UniProt P08659); assay: qHTS assay to identify small molecule inhibitors of firefly luciferase (AID 1224835); further: nearly all actives have a fitted effect of over 25% in size; further: potency means the concentration at half of the fitted maximal effect
In short: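 Quantitative HTS format; KM concentrations of both substrates. Purified P. pyralis FLuc activity quantified from luminescence images.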

[3] = qHTS assay to identify small molecule agonists of the constitutive androstane receptor (CAR) signaling pathway - cell viability counter screen (AID 1224836); further: nearly all actives have a fitted effect of over 45% in size; further: potency means the concentration at half of the fitted maximal effect
In short: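 Fluorescence from CellTiter-Fluor indicates live cells after 23 h exposure. The human hepatoma line expresses hCAR and a CYP2B6-2.2kb reporter. Incubation medium contains 0.75 uM PK11195 (final).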

[4] = qHTS assay to identify small molecule antagonists of the constitutive androstane receptor (CAR) signaling pathway - cell viability counter screen (AID 1224837); further: nearly all actives have a fitted effect of over 45% in size; further: potency means the concentration at half of the fitted maximal effect
In short: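 HepG2 cells stably carrying hCAR and CYP2B6-2.2kb reporter, stimulated with 50 nM CITCO and compounds at 15 concentrations for 23 h at 37 C. Viability measured by CellTiter-Fluor fluorescence.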

[5] = qHTS assay to identify small molecule antagonists of the estrogen related receptor signaling pathway with the pleiotropic PPARgamma coactivator (PGC) from Tox21 10K library - cell viability counter screen (AID 1224840; active means well fitted cell-killing curve with a large enough effect in the repeat runs, not every such curve was filed as active; further: nearly all actives have a fitted effect of over 40% in size; further: potency means the concentration at half of the fitted maximal effect)
In short: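 PGC/ERR cells (2,000/well) plated 6 h, then compound-treated for 17.5 h at 37 C. Viability measured by CellTiter-Fluor fluorescence after 30 min at 37 C, multiplexed with the pathway assay.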

[6] = qHTS assay to identify small molecule antagonists of the estrogen related receptor signaling pathway with the pleiotropic PPARgamma coactivator (PGC) from Tox21 10K library (AID 1224841; call rule not given here; further: actives are mostly falling curves and most rising ones were filed inactive; nearly all actives have a fitted effect of over 50% in size; further: potency means the concentration at half of the fitted maximal effect)
In short: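 PGC/ERR cell line, 2,000 cells/well, pre-incubated 6 hours at 37 C, then exposed to compounds for 18 hours at 37 C; luciferase read with One-Glo luminescence after 30 min at room temperature.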

[7] = qHTS assay to identify small molecule agonists of the estrogen related receptor signaling pathway with the pleiotropic PPARgamma coactivator (PGC) from Tox21 10K library (AID 1224842); further: nearly all actives have a fitted effect of over 15% in size
In short: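 PGC/ERR reporter cells (NTP line) were seeded 2,000 per well, rested 6 h at 37 C/5% CO2, then pin-dosed with compounds in DMSO for 18 h at 37 C; luciferase read by One-Glo luminescence after 30 min at room temperature.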

[8] = molecular target: Thyrotropin receptor (Homo sapiens) (UniProt P16473); assay: qHTS assay to identify small molecule agonists of the thyroid stimulating hormone receptor (TSHR) signaling pathway (AID 1224843; calls by dose curve; further: nearly all actives have a fitted effect of over 45% in size)
In short: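 TSHR-expressing HEK293 cells (800 per well) were exposed to compounds for 30 min at room temperature. cAMP was then detected by HTRF competition with cAMP-d2 and anti-cAMP cryptate, read after 1 h at room temperature. Fifteen concentrations, triplicate.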

[9] = qHTS assay to identify small molecule agonists of the hypoxia (HIF-1) signaling pathway - cell viability counter screen (AID 1224844; calls by dose curve; further: nearly all actives have a fitted effect of over 50% in size; further: potency means the concentration at half of the fitted maximal effect)
In short: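 HRE-bla ME-180 cells, 2,000/well in 0.5% dialyzed FBS medium, treated 17 h at 37C with compounds. Viability read in the same wells as the bla reporter, by CellTiter-Glo luminescence after 30 min at room temperature.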

[10] = qHTS assay to identify small molecule agonists of H2AX (AID 1224845; active means well fitted activation curve with a large enough effect in the signal ratio in the repeat runs, not every such curve was filed as active; the % refers to the signal ratio)
In short: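 Wild-type CHO-K1 cells plated overnight, then exposed 3 hr at 37C to compounds at 15 concentrations (0.76% DMSO). Lysed, then HTRF anti-pH2AX(S139)-cryptate/anti-H2AX-d2 detection after 24 hr at room temperature; emissions 665 and 620 nm.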

[11] = qHTS assay to identify small molecule agonists of the hypoxia (HIF-1) signaling pathway (AID 1224846; active means well fitted activation curve with a large enough effect in the signal ratio in the repeat runs, not every such curve was filed as active; the % refers to the signal ratio)
In short: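 HRE-bla ME-180 beta-lactamase reporter cells in medium with 0.5% dialyzed FBS, pre-incubated 5 h then exposed to compounds 17 h at 37C, 5% CO2; reporter induction read with CCF4-AM FRET substrate.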

[12] = qHTS assay to identify small molecule agonists of H2AX - cell viability counter screen (AID 1224847; calls by dose curve; further: nearly all actives have a fitted effect of over 30% in size; further: potency means the concentration at half of the fitted maximal effect)
In short: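 Viability of CHO-K1 (wild type) cells after 3 hr compound exposure was measured by CellTiter-Glo luminescence.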

[13] = qHTS assay to identify small molecule antagonists of the estrogen related receptor (ERR) signaling pathway from Tox21 library (AID 1224848); further: nearly all actives have a fitted effect of over 50% in size; further: potency means the concentration at half of the fitted maximal effect
In short: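 Cells: ERR line, 2,000/well; 6 h preincubation 37 C/5% CO2. Cpd in DMSO via pin tool; 18 h, 37 C. ONE-Glo, 30 min RT, luminescence.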

[14] = qHTS assay to identify small molecule agonists of the estrogen related receptor (ERR) signaling pathway from Tox21 library (AID 1224849; calls by dose curve; further: nearly all actives have a fitted effect of over 15% in size); details: ERR reporter cell line, ONE-Glo luciferase, 18 h; at 92.4 µM (top of the series) unless noted
In short: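 ERR reporter cells (NTP line) pre-incubated 6 hours at 37 C, then exposed to compounds for 18 hours at 37 C. ONE-Glo luciferase luminescence was read after 30 minutes at room temperature.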

[15] = qHTS RealTime-Glo MT Cell Viability Assay in HepG2 cells - 24 hour (AID 1224867); further: nearly all actives have a fitted effect of over 50% in size
In short: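 Cell number in HepG2 cultures estimated from NanoLuc luminescence generated by metabolic reduction of a prosubstrate by living cells. The homogeneous, nonlytic format allowed repeated reads at 0, 8, 16, 24, 32 and 40 h of compound exposure.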

[16] = qHTS RealTime-Glo MT Cell Viability Assay in HEK293 cells - 32 hour (AID 1224868); further: nearly all actives have a fitted effect of over 50% in size; further: potency means the concentration at half of the fitted maximal effect
In short: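 Homogeneous bioluminescent viability format in HEK293 cells (600 cells/well). Following 5 h at 37 C/5% CO2, 23 nL compound was pintooled; the signal was measured repeatedly during 40 h incubation.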

[17] = A CellTox Green Cytotoxicity Assay to monitor cytotoxicity in HEK293 cells - 0 hour (AID 1224869); further: nearly all actives have a fitted effect of over 50% in size
In short: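 HEK293 cells, 600/well, were preincubated 5 hours and then exposed to compounds at 37 C for up to 40 hours. A cell-impermeant cyanine dye staining dead-cell DNA was read by fluorescence at 0, 8, 16, 24, 32 and 40 h time points.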

[18] = molecular target: Nuclear receptor subfamily 1 group I member 3 (Homo sapiens) (UniProt Q14994); assay: qHTS assay to identify small molecule antagonists of the constitutive androstane receptor (CAR) signaling pathway (AID 1224838); further: nearly all actives have a fitted effect of over 40% in size
In short: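 HepG2 cells stably carrying hCAR and a CYP2B6-2.2kb luciferase reporter, seeded 4 hrs before compound (15 concentrations). Stimulated with 50 nM CITCO for 24 hr at 37 C. ONE-Glo luminescence read after 30 min at room temperature.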

[19] = molecular target: Nuclear receptor subfamily 1 group I member 3 (Homo sapiens) (UniProt Q14994); assay: qHTS assay to identify small molecule agonists of the constitutive androstane receptor (CAR) signaling pathway (AID 1224839); further: nearly all actives have a fitted effect of over 15% in size; further: potency means the concentration at half of the fitted maximal effect
In short: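 Stable hCAR/CYP2B6-2.2kb HepG2 line in DMEM with 10% FBS; compounds (15 concentrations) and 0.75 uM PK11195 final, 24 h at 37 C/5% CO2, then ONE-Glo luminescence after 30 min.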

Chain of Thyrotropin receptor (Homo sapiens) (P16473 whole entry, looked up): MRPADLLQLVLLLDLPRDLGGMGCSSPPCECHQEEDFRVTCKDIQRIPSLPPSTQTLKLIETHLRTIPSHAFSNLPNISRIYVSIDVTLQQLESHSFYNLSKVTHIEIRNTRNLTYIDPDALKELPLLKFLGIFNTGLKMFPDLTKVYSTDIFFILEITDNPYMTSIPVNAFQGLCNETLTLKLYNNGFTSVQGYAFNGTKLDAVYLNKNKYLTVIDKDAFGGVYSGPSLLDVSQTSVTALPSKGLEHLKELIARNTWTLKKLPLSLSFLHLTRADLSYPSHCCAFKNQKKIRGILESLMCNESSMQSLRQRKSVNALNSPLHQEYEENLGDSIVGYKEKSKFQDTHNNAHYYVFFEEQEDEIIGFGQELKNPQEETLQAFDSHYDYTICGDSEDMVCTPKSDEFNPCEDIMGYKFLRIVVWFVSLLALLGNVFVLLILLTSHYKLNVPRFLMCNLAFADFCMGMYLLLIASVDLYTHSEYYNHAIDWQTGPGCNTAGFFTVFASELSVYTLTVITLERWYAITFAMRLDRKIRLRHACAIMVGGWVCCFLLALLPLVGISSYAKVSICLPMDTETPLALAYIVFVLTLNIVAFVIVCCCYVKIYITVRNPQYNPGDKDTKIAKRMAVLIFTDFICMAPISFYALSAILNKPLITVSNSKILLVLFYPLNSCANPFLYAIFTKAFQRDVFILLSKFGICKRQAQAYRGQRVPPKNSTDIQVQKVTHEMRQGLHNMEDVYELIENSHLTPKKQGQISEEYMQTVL
Chain of Nuclear receptor subfamily 1 group I member 3 (Homo sapiens) (Q14994 whole entry, looked up): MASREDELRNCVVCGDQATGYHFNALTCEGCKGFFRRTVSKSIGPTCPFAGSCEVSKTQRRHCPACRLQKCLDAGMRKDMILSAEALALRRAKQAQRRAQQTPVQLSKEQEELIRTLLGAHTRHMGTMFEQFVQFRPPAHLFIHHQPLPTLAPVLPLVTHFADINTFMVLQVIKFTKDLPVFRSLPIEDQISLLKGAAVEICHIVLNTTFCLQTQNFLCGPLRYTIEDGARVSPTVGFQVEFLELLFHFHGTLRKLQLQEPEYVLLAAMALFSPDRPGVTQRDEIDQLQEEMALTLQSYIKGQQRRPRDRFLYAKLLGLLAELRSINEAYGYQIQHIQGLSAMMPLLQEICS
Chain of Luciferin 4-monooxygenase (Photinus pyralis) (P08659 whole entry, looked up): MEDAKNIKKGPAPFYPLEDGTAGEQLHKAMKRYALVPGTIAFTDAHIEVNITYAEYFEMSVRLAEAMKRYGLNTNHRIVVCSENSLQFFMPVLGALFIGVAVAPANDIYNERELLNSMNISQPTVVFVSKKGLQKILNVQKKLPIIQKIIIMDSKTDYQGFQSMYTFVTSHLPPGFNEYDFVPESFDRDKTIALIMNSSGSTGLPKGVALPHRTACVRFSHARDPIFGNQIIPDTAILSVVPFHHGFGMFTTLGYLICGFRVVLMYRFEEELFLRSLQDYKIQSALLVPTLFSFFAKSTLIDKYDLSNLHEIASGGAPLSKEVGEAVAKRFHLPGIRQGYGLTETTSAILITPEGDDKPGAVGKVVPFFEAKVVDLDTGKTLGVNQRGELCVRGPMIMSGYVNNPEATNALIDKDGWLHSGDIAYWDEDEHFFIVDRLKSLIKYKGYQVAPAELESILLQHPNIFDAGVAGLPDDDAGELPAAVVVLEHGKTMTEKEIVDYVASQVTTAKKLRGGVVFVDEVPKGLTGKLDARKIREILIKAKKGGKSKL

| SMILES | Potency [1] | Potency [2] | Potency [3] | Potency [4] | Potency [5] | Potency [6] | Potency [7] | Potency [8] | Potency [9] | Potency [10] | outcome [11] | Potency [12] | Potency [13] | activity change, positive = activation [14] | Potency [15] | Potency [16] | Potency [17] | Potency [18] | Potency [19] |
| --- | --- | --- | --- | --- | --- | --- | --- | --- | --- | --- | --- | --- | --- | --- | --- | --- | --- | --- | --- |
| C1=CCC2CC=CC2C1 (stereo not drawn) | inactive | inactive | inactive | inactive | inactive | inactive | inactive | inactive | inactive | inactive | inactive | inactive | inactive | 1.2% | inactive | inactive | inactive | – | – |
| CCOC(=O)c1ccc(NC(=O)CN2CCCCC2)cc1 | inactive | inactive | inactive | inactive | inactive | inactive | – | – | inactive | inactive | inactive | inactive | inactive | – | inactive | inactive | inactive | inactive | – |
| O=C(O)CCC(=O)OC[C@@H](NC(=O)C(Cl)Cl)[C@H](O)c1ccc([N+](=O)[O-])cc1 | inactive | inactive | inactive | inactive | inactive | – | – | – | inactive | inactive | inactive | inactive | – | – | inactive | inactive | inactive | inactive | inactive |
| Cc1ccc2c(c1)CCCN2 | inactive | inactive | inactive | inactive | inactive | – | – | inactive | inactive | inactive | inactive | inactive | – | – | inactive | inactive | inactive | inactive | – |
| COc1ccc(CCN(C)CCCN2CCc3cc(OC)c(OC)cc3CC2=O)cc1OC | inactive | inactive | inactive | inactive | inactive | – | – | – | inactive | inactive | inactive | inactive | – | – | inactive | inactive | inactive | inactive | inactive |
| O=C(/C=C/c1ccc([N+](=O)[O-])cc1)c1ccccc1 | 54.6 µM (active) | 1.13 µM (active) | 61.3 µM (active) | 68.7 µM (active) | 54.6 µM (active) | – | – | inactive | 24.6 µM (active) | – | – | inactive | – | – | – | 24.6 µM (active) | inactive | – | – |
| CCN(CC)c1ccc(C(=C2C=CC(=[N+](CC)CC)C=C2)c2ccc(S(=O)(=O)O)cc2S(=O)(=O)[O-])cc1 | 21.7 µM (active) | 8.94 µM (active) | 24.3 µM (active) | 27.3 µM (active) | 27.3 µM (active) | 8.63 µM (active) | inactive | – | 8.71 µM (active) | – | inactive | 12.7 µM (active) | 9.69 µM (active) | – | inactive | inactive | inactive | – | – |
| CCCCCCOC(=O)CCCCC | inactive | inactive | inactive | inactive | inactive | – | – | inactive | inactive | inactive | inactive | inactive | – | – | inactive | inactive | inactive | – | – |
| CC[C@H]1OC(=O)[C@H](C)[C@@H](O[C@H]2C[C@@](C)(OC)[C@@H](O)[C@H](C)O2)[C@H](C)[C@@H](O[C@@H]2O[C@H](C)C[C@H](N(C)C)[C@H]2O)[C@](C)(O)C[C@@H](C)/C(=N\OCOCCOC)[C@H](C)[C@@H](O)[C@]1(C)O | 14.3 µM (active) | inactive | 25.5 µM (active) | 14.3 µM (active) | inactive | inactive | inactive | inactive | – | inactive | inactive | inactive | – | -14.4% [at 42.5 µM] | inactive | inactive | inactive | – | – |
| CNCc1ccc(NC(=O)c2c[nH]c3c2C(=O)CCC3)cc1 | inactive | inactive | inactive | – | inactive | inactive | inactive | inactive | inactive | inactive | inactive | inactive | inactive | -17.3% | inactive | – | inactive | inactive | 1.72 µM (active) |
| CC(C)(C)NCC(O)COc1cccc2c1C[C@H](O)[C@H](O)C2 (stereo partly drawn) | inactive | inactive | inactive | inactive | inactive | – | – | inactive | inactive | inactive | – | inactive | – | – | inactive | inactive | inactive | – | – |
| O=CNNC=O | inactive | inactive | inactive | inactive | inactive | – | – | – | inactive | inactive | inactive | inactive | – | – | inactive | inactive | inactive | – | – |
| CC(=O)C(=O)CC(C)C | inactive | inactive | inactive | inactive | inactive | – | – | inactive | inactive | inactive | inactive | inactive | – | – | inactive | inactive | inactive | – | – |
| CCCCCCC(O)CCOC(C)=O (stereo not drawn) | inactive | inactive | inactive | inactive | inactive | inactive | inactive | – | inactive | inactive | inactive | inactive | inactive | – | inactive | inactive | inactive | – | – |
| CCN(CC)C(=O)N1CCN(C)CC1 | inactive | inactive | inactive | inactive | inactive | – | inactive | inactive | inactive | inactive | – | inactive | inactive | 6.11% [at 42.5 µM] | inactive | inactive | inactive | – | – |
| CNc1c2c(nn1C)CCCC2 | inactive | inactive | inactive | inactive | inactive | – | – | inactive | inactive | inactive | – | inactive | – | – | inactive | inactive | inactive | – | – |
| COC(C)(C)OC | inactive | inactive | inactive | inactive | inactive | inactive | inactive | – | inactive | inactive | inactive | inactive | inactive | 2.58% | inactive | inactive | inactive | – | – |
